Whole data set: some 18,000 sequences, median “log2 normalized intensity” near 0.36, cut for the highest 2% near 7.3. For the sample, the highest values were picked, then their nearest neighbours and some sequences at random.
biological target: T1, HNF4alpha8 (COS-7 nuclear extract) (Homo sapiens, UniProt P41235-5 1-452); experiment: protein-binding microarray; COS-7 nuclear extract on double-stranded Agilent 4x180k PBM; binding buffer, salt, pH and temperature not given in the material; high values mean tight binding; conditions: chain copies: 2; label: 3' end of strand 1 on the slide; dsDNA, one strand shown
T1 sequence: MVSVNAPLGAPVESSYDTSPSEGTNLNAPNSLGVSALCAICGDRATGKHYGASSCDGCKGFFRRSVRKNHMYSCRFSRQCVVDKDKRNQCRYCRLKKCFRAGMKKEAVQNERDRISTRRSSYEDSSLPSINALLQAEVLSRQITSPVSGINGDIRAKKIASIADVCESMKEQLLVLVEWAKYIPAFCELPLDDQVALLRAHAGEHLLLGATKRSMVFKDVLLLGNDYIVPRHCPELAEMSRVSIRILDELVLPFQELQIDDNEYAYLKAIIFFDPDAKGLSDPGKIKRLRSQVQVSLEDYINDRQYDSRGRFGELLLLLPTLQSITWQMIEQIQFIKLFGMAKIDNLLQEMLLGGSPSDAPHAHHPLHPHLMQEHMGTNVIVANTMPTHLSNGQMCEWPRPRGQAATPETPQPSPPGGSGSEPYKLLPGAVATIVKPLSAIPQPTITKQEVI
Outline: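 Using CaPO4, COS-7 cells were transiently transfected with a human HNF4α isoform expression vector, and their nuclear extracts were applied to a custom Agilent SurePrint G3 4x180k double-stranded oligonucleotide array (~60 nt; ~44,000 test sequences in quadruplicate). Bound HNF4α was imaged at 2-µm resolution with an Agilent G2565CA scanner. Agilent software supplied the background-corrected, normalized gProcessedSignal that serves as the binding signal.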

Sequence	binding signal
TACGTGACCTACTTAGTCTCCAGCCCCCAGGCCTAGGGAGATTAGAGTATCGGTCGA	4.08 log2 normalized intensity
TATCAGTGTTGACCTCTGGACCTCATCTTCGCCTAGGGAGATTAGAGTATCGGTCGA	6.23 log2 normalized intensity
TGTCAGGAACAACTTCGGGAATCTGACCTTGCCTAGGGAGATTAGAGTATCGGTCGA	4.3 log2 normalized intensity
AAGAAACTCGTGGCATTTTTGCCCCTGCCCGCCTAGGGAGATTAGAGTATCGGTCGA	3.61 log2 normalized intensity
AGAGGAAGATCTTTTTGATGACTTTGTAGGGCCTAGGGAGATTAGAGTATCGGTCGA	0.915 log2 normalized intensity
TTCAGAAGACTTCCTGGCCTCTCTGCAAATGCCTAGGGAGATTAGAGTATCGGTCGA	-0.39 log2 normalized intensity
CACACTGCAGCAAAACTTTAGGACTTTGAAGCCTAGGGAGATTAGAGTATCGGTCGA	4.12 log2 normalized intensity
ACCTGGAACTGAAAGAGACCTTTGACATCAGCCTAGGGAGATTAGAGTATCGGTCGA	5.23 log2 normalized intensity
AGGGATTTCAGTGCCCTCATAAGAGACTTTGCCTAGGGAGATTAGAGTATCGGTCGA	2.22 log2 normalized intensity
CTCCTTGGAAGTCGCCGTGAGGTTATTTGCGCCTAGGGAGATTAGAGTATCGGTCGA	0.914 log2 normalized intensity
CTTGGCTGTGCTGCCCTTTGCCCTTTGGGAGCCTAGGGAGATTAGAGTATCGGTCGA	7.91 log2 normalized intensity
GGAATGTCTGACCAACCTGTCCAAAGGTCAGCCTAGGGAGATTAGAGTATCGGTCGA	8.5 log2 normalized intensity
AATGACCTTTGTCCAGCTGTGCCGAGCCTGGCCTAGGGAGATTAGAGTATCGGTCGA	4.91 log2 normalized intensity
CCCCTCCCCCAAGGCATGGGACCTTTGCCCGCCTAGGGAGATTAGAGTATCGGTCGA	7.34 log2 normalized intensity
TTTGGAATTTGACCTCATTTGCTCCCAGTGGCCTAGGGAGATTAGAGTATCGGTCGA	4.58 log2 normalized intensity
GGACTGTGACCCCACCTCTCAGACAGAGCTGCCTAGGGAGATTAGAGTATCGGTCGA	3.8 log2 normalized intensity
TTCGGGGCACTGCTCCCTGCCCCTACCCCCGCCTAGGGAGATTAGAGTATCGGTCGA	5.02 log2 normalized intensity
TCTTAACATCAGAAGTTGGACTTTGTACATGCCTAGGGAGATTAGAGTATCGGTCGA	9.76 log2 normalized intensity
TATGCTTTTATTTAACTTCTGGGGGCAAGGGCCTAGGGAGATTAGAGTATCGGTCGA	2 log2 normalized intensity
TGGTGCCCTCTGAGTGTTTGACCTTTCACCGCCTAGGGAGATTAGAGTATCGGTCGA	8.17 log2 normalized intensity
AGACATCGACCTTTGTGGGCTTCAGACATTGCCTAGGGAGATTAGAGTATCGGTCGA	2.32 log2 normalized intensity
AAGGCTGTCACACTGGCCTTTGCCCTCGCTGCCTAGGGAGATTAGAGTATCGGTCGA	5.82 log2 normalized intensity
GTCCTTCCCAAGTCCTGCATGTGTTCACACGCCTAGGGAGATTAGAGTATCGGTCGA	1.21 log2 normalized intensity

Sequence	binding signal
ACTGCTCCAGTGGACATTGGCCCTTTGACCGCCTAGGGAGATTAGAGTATCGGTCGA	6.76 log2 normalized intensity
TCTTCTTCTGGGGACTTCGGTCTTTTTTCTGCCTAGGGAGATTAGAGTATCGGTCGA	2.67 log2 normalized intensity
AGGTGTAACCTGCTCTCTCATGCCCTTTGCGCCTAGGGAGATTAGAGTATCGGTCGA	4.81 log2 normalized intensity
TGGCGTATGCAGCAGGGCAGCAGCCTGACCGCCTAGGGAGATTAGAGTATCGGTCGA	0.823 log2 normalized intensity
CAGCCTTTGGACTTTGAACTGCAACATCAGGCCTAGGGAGATTAGAGTATCGGTCGA	8.89 log2 normalized intensity
GAAAAGGCCTGACCTTTGCCCTCTGGCCCTGCCTAGGGAGATTAGAGTATCGGTCGA	9.29 log2 normalized intensity
AGCATATTTGGCCACATCCTGTCTCCTTTAGCCTAGGGAGATTAGAGTATCGGTCGA	1.11 log2 normalized intensity
TAAAATGGACTTTGTGGGCCAAAAGCAGCCGCCTAGGGAGATTAGAGTATCGGTCGA	2.65 log2 normalized intensity
GGGCTTTTGTCACATTCCAGACTTTGTACAGCCTAGGGAGATTAGAGTATCGGTCGA	5.85 log2 normalized intensity
TGGCTAAGACAGGGGCTATTTCTGACCTTTGCCTAGGGAGATTAGAGTATCGGTCGA	7.32 log2 normalized intensity
AGTGTTTCAAAGGAGTGTCTTTCTCCTTGAGCCTAGGGAGATTAGAGTATCGGTCGA	1.38 log2 normalized intensity
CCCTGGTCTCTCTTACCCAACCAAAAACAAGCCTAGGGAGATTAGAGTATCGGTCGA	3.38 log2 normalized intensity
AAAGAGATTGGACTTTGGCCTGTGAATCCAGCCTAGGGAGATTAGAGTATCGGTCGA	9.05 log2 normalized intensity
ACCTTTGTCCTCATTGAGCCCTCCCCTTGTGCCTAGGGAGATTAGAGTATCGGTCGA	4.38 log2 normalized intensity
CTATGACCTTTCACCTTTTAGCTTGGCATGGCCTAGGGAGATTAGAGTATCGGTCGA	5.08 log2 normalized intensity
CCATGACCTTTGTACTAATGATTTGTAAATGCCTAGGGAGATTAGAGTATCGGTCGA	6.03 log2 normalized intensity
TGTCTCCAGAAATCAACCTTTGATCGTTTGGCCTAGGGAGATTAGAGTATCGGTCGA	6.77 log2 normalized intensity
CTGAAGAATTTGGACTTTGCACTAAAAGCCGCCTAGGGAGATTAGAGTATCGGTCGA	7.57 log2 normalized intensity
GCTAAAAGTTGAATTCTTGACTTTGGACTTGCCTAGGGAGATTAGAGTATCGGTCGA	6.55 log2 normalized intensity
AGGGTCTTTGCAACTGTGTGTGGCCTGCACGCCTAGGGAGATTAGAGTATCGGTCGA	1.53 log2 normalized intensity
GTGGGAGAGCAAGGGTCAAGGGTCATTTGTGCCTAGGGAGATTAGAGTATCGGTCGA	7.65 log2 normalized intensity
ACACCTTTTCTAGCTGAGTTGACCTGTGTTGCCTAGGGAGATTAGAGTATCGGTCGA	4.51 log2 normalized intensity
